# BAZ2B block: qHTS Assay for Inhibitors of BAZ2B; Bromodomain adjacent to zinc finger domain protein 2B (Homo sapiens), Q9UIF8; AlphaScreen BAZ2B-H3K14Ac peptide displacement; Potency, µM (highest dose often 114 µM), for the others: at the top dose activity change, negative = inhibition, most hits filed as inhibitors; actives 4.4% (n = 360,000); AID 504333, 2011; note: % is set by controls: 0 for no effect and ±100 for the full control effect; nearly all actives have a fitted effect of over 60% in size
#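 AlphaScreen displacement of biotin-H3(5-23)K14Ac peptide (50 nM final) from BAZ2B (50 nM final) in PBS pH 7.4, 0.01% Tween-20; complex preformed 30 min RT, then compounds (top 110 uM) 30 min RT, beads 20 min dark.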
# G9a block: qHTS Assay for Inhibitors of Histone Lysine Methyltransferase G9a; AID 504332, 2011; actives 8.8% (n = 350,000); Potency, µM (titrated, usually from 102 µM), for inactives: at the highest dose activity, negative = inhibition, usual class: inhibitors; G9a H3K9 monomethylation, AlphaScreen, 2 h; Histone-lysine N-methyltransferase EHMT2 (Homo sapiens), Q96KQ7; note: % is set by controls: 0 for no effect and ±100 for the full control effect; nearly all actives have a fitted effect of over 75% in size
# Target sequence (Q96KQ7 913-1193 limits assumed): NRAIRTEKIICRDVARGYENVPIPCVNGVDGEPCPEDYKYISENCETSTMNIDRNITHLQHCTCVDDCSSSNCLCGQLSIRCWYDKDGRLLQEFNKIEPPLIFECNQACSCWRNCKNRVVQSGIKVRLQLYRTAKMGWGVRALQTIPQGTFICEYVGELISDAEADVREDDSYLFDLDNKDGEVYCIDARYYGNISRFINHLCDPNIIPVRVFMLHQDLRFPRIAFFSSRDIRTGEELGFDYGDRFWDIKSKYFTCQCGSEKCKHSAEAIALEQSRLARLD
#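 Step 1: enzyme (final 20 nM) with compound, 15 min RT. Step 2: substrate peptide 500 nM and SAM 20 uM, 2 h RT. Step 3: anti-H3K9me1 antibody and AlphaScreen beads, 10 min, then plate read.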
# PLK1 PBD block: qHTS for Inhibitors of PLK1-PDB (polo-like kinase 1 - polo-box domain): Primary Screen. Serine/threonine-protein kinase PLK1 (Homo sapiens), P53350. Plk1 PBD binding of FITC phosphopeptide, fluorescence polarization. Potency, µM, for the others: max response, negative = inhibition, most hits filed as inhibitors. actives 2.8% (n = 360,000); note: series mostly up to about 57 µM; % is set by controls: 0 for no effect and ±100 for the full control effect; nearly all actives have a fitted effect of over 65% in size
# HP1b chromo inh: HTS for Inhibitors of HP1-beta Chromodomain Interactions with Methylated Histone Tails | Chromobox protein homolog 1 (Homo sapiens), P83916 | AlphaScreen HP1-beta / biotin-H3K9me3 peptide binding | Potency, µM (highest dose often 114 µM), inactives show top-dose activity change, negative = inhibition, usual class: inhibitors | actives 0.56% (n = 390,000); note: nearly all actives have a fitted effect of over 70% in size
# Target sequence (P83916 whole entry, looked up): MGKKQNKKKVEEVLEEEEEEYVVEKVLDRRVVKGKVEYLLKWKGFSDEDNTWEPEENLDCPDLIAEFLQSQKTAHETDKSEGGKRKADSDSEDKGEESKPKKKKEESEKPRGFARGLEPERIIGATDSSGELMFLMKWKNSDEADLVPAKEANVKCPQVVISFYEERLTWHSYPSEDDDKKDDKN
#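 HP1-beta protein (50 nM final) preincubated 30 min at room temperature with biotinylated H3(1-18)K9me3 peptide (50 nM) in PBS pH 7.4, 0.01% Tween-20, then compound added for 30 min. AlphaScreen streptavidin donor/nickel chelate acceptor beads (10 ug/mL final), 30 min dark, luminescence read.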
# 12-LOX inh: Primary qHTS assay for inhibitors of human arachidonate 12S-lipoxygenase (ALOX12): Round 2; Potency, µM (series often up to 108 µM), for inactives: top-dose activity change, negative = inhibition, most hits filed as inhibitors; actives 1.1% (n = 580,000); purified 12hLO, xylenol orange hydroperoxide absorbance; Polyunsaturated fatty acid lipoxygenase ALOX12 (Homo sapiens), P18054; AID 1671190, 2021; note: % is set by controls: 0 for no effect and ±100 for the full control effect
#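 Purified human 12hLO (150 nM final) in 25 mM Hepes, 0.01% Triton X-100, pH 7.0 was preincubated 15 min at room temperature with compound. Then 40 uM arachidonic acid was added, 30 min. Hydroperoxide was read by Fe-XO absorbance ratio 573/405 nm.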
# JMJD2A Tudor inh: qHTS Assay for Inhibitors of JMJD2A-Tudor Domain. AlphaScreen JMJD2A-Tudor / H3K4me3 peptide binding. Potency, µM (highest dose often 114 µM), for inactives: at the highest dose activity change, negative = inhibition, usual class: inhibitors. Lysine-specific demethylase 4A (Homo sapiens), O75164. actives 4.4% (n = 390,000); note: % is set by controls: 0 for no effect and ±100 for the full control effect; nearly all actives have a fitted effect of over 50% in size
# The depositor's hits bear a star; i = inactive; ? = inconclusive; nt = no result shown; [ ] = dose if it differs, or a comment. The list is not random: actives were taken first. Their share in the collection is about 9%. Calls come from the whole dose curve; as a rule, active = well fitted curve in the direction sought with a large enough effect; inconclusive = small, poorly fitted or top-dose-only effect, or another doubt; inactive = no such curve, though single readings can be large; an effect the other way counts as inactive or inconclusive. Potency is the fitted concentration of half-maximal effect.
SMILES,BAZ2B block,G9a block,PLK1 PBD block,HP1b chromo inh,12-LOX inh,JMJD2A Tudor inh
NC(=O)c1c(NC(=O)CSc2nnc(Cc3ccccc3)n2Cc2ccco2)sc2c1CCC2,-35%,40µM*,?,-19%,9%,?
CN1CCN(c2ncncc2-c2ccccc2Cl)CC1,nt,1%[0.501 µM],nt,nt,40µM*,nt
COc1ccccc1-n1cnnc1SCC(=O)Nc1cc(C)on1,-2%,8%[12.7 µM],-12%,47%,0%,-35%
CCc1sc(NC(=O)COC)nc1-c1ccccc1,3%,35µM*,18µM*,-22%,22%,-10%
CC(C)(C)c1ccc2c(c1)OC(C(=O)N/N=C\c1ccc(-c3cccc(C(=O)O)c3)o1)CO2 (configuration not stated),50µM*,40µM*,19µM*,3%,?,-25%
c1ccc2c(Cn3ccnc3)c[nH]c2c1,-22%,5%[12.7 µM],-7%,11%,-10%,-30%
CNC(=O)c1ccc(NC(=O)CN2CCc3cc(OC)c(OC)cc3C2c2cccs2)cc1 (configuration not stated),nt,nt,nt,nt,-4%,nt
Cc1ccc(OCC(=O)N/N=C/c2cccc3cccnc23)cc1,32µM*,nt,-20%,16%,i,56µM*
COc1ccc(C(=O)NNC(=O)C(=O)N2CCCCC2)cc1OC,-5%,?,-5%,19%,?,25µM*
CN1CCc2c(C#N)c(N3CCCCC3)nc(NCc3ccccc3)c2C1,?,40µM*,?,-17%,?,?
COc1ccc(-c2noc(-c3csc([C@@H]4C[C@H](O)[C@@H](CO)O4)n3)n2)cc1OC,nt,nt,-13%,nt,-5%,nt
Cc1ccc(CNC(=O)c2ccc3c(c2)CN(CC2=Cc4ccccc4OC2)CCO3)cc1,nt,nt,nt,nt,0%,nt
N#Cc1nc(COc2cccc(Cl)c2)oc1N1CCN(c2ccccc2)CC1,?,?,-1%,-29%,14%,?
Cc1cccc(N2CC(C(=O)Nc3nnc(SCC(=O)N4CCOCC4)s3)CC2=O)c1 (configuration not stated),-25%,45µM*,?,22%,i,-27%
COc1ccc(CNC(=O)C(C)Sc2ccc(S(=O)(=O)N3CCOCC3)cn2)cc1 (configuration not stated),-3%,32µM*,-24%,40%,-12%,3%
COc1cc(NC(=O)c2cc([N+](=O)[O-])ccc2NC(=O)CNC2CCCCC2)cc(OC)c1,?,-16%,-13%,-5%,-2%,-21%
Nc1ccccc1NC1CCCCC1,32µM*,50µM*,-1%,?,?,56µM*
NNc1nc2cc3c(cc2s1)OCCO3,?,71µM*,?,25%,?,-3%
Cn1c(=O)c(C(=O)CN2CCc3ccccc32)c(N)n(Cc2ccccc2)c1=O,6%,35µM*,30µM*,-4%,-18%,50µM*
O=C(Cc1ccc(Cl)cc1)Nc1ccc(Br)cn1,15%,18%,5%,60%,13%,32%
COc1cccc2oc3ccc(C#CC4(N)CCCCC4)cc3c(=O)c12,-4%,?,-5%,19%,?,-21%
COc1ccc(C)cc1NS(=O)(=O)c1ccc2c(c1)[C@H]1C=CC[C@H]1[C@@H](c1cccc(Cl)c1)N2,?,2.8µM*,nt,2%,?,?
O=C(c1ccco1)N1CCN(C(c2ccccc2)c2nnnn2Cc2cccs2)CC1 (configuration not stated),?,?,-7%,9%,?,-27%
CC(C)c1ccc(CCC(=O)Nc2cccnc2)cc1,nt,nt,nt,nt,-5%,nt
O=C(Nc1ccc2ccccc2c1)c1cn(-c2ccccc2)nc1-c1cccs1,3%,14%[0.501 µM],-6%,9%,0%,-15%
SMILES,BAZ2B block,G9a block,PLK1 PBD block,HP1b chromo inh,12-LOX inh,JMJD2A Tudor inh
O=C(COc1ccccc1)N1CCC2(CC1)NC(=O)N(c1ccccc1Cl)N2,nt,nt,nt,nt,-94%,nt
Cc1cc(OC(C)C(=O)Nc2ccccc2C(=O)N2CCCC2)ccc1Cl (configuration not stated),-4%,49%,2%,41%,2%,2%
COc1cccc(-c2sc3ccccc3c2-c2ccc(OCCN3CCCCC3)cc2)c1,nt,nt,0%,-11%,nt,?
Cc1cc(C)c(S(N)(=O)=O)c(C)c1N(C)S(=O)(=O)c1ccccc1,-4%,-32%,-1%,5%,-8%,-13%
CCN1CCN(c2ccc(NC(=O)CCc3c(C)nc4c(-c5ccccc5)c(C)nn4c3C)cc2)CC1,-7%,79µM*,-9%,-6%,?,?
Cc1cccc(/C=N/n2c(-c3ccccc3)n[nH]c2=S)c1O,?,1.3µM*,27µM*,50µM*,4.5µM*,22µM*
COc1cc(NC(=S)NCc2ccco2)cc(OC)c1OC,-28%,-20%[59 µM],-4%,19%,3%,-13%
COc1cccc(C(=O)NCCS(=O)(=O)N(C)Cc2ccccc2)c1,2%,45µM*,-6%,19%,-20%,-14%
Cc1ccc(-c2nnn(CC(=O)N(CC3CCCO3)C(C(=O)NC3CCCC3)c3ccc(O)cc3)n2)o1 (configuration not stated),-7%,-40%,-3%,-8%,-1%,-15%
COC(=O)COc1cccc(NC(=O)c2ccc(Cl)cc2)c1,-15%,23%,30µM*,4%,-10%,?
CC(=O)NC(c1ccc(F)c(F)c1)c1nc(-c2cccc(C(=O)O)c2)cs1 (configuration not stated),nt,nt,1%,nt,-24%,nt
O=C(CCN1N=C(c2ccccc2)CCC1=O)NCC1CCCO1 (configuration not stated),1%,nt,-10%,17%,-11%,5%
CN(CC(=O)Nc1cccc(F)c1)CC(=O)Nc1ccccc1[N+](=O)[O-],?,-45%[59 µM],6%,26%,-3%,-18%
OC(COc1ccccc1)CN1CCN(C(c2ccccc2)c2ccccc2)CC1 (configuration not stated),?,11%,-13%,9%,-30%,-33%
O=C(Nc1ccc(Cc2ccc(NC(=O)C3CC3)cc2)cc1)C1CC1,nt,-1%,27µM*,16%,366%,-24%
Cc1ccc(C2=NN(C(=O)CCC(=O)O)C(c3cn(-c4ccccc4)nc3-c3ccc(C)cc3)C2)cc1 (configuration not stated),nt,?,?,-1%,-28%,50µM*
Cc1cccc(NC(=O)c2cc(-c3ccco3)nc3ccccc23)n1,?,32µM*,-13%,34%,28µM*,-26%
O=C(Nc1ccc(F)cc1)c1cccnc1,1%,nt,5%,27%,9%,-6%
CCCCOc1ccc(C2(C)NC(=O)NC2=O)cc1 (configuration not stated),-3%,4%[59 µM],7.5µM*,17%,3%,16µM*
CCOC(=O)C1=C(O)C(=O)N(c2ccc(S(N)(=O)=O)cc2)C1c1ccc(OC)cc1OC (configuration not stated),-4%,-41%,-9%,10%,-11%,?
